Hits are enriched below; roughly 6.9% of the tested compounds scored in any of these assays.
HP1b binding inh: HP1-beta chromodomain-methylated histone interaction inhibition; P83916; AlphaScreen HP1-beta / biotin-H3K9me3 peptide binding; Potency, µM (top dose mostly 114 µM), inactives show top-dose activity change, negative = inhibition, usual class: inhibitors; 0.56% of 390,000 active; note: nearly all actives have a fitted effect of over 70% in size
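AlphaScreen: HP1-beta (50 nM) preformed 30 min with biotin-H3(1-18)K9me3 peptide (50 nM) in PBS pH 7.4, 0.01% Tween-20. Compound added for 30 min at RT, then streptavidin donor/nickel chelate acceptor beads (10 ug/mL) for 30 min.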
VDR inh: vitamin D3 receptor (human) inhibition | 0.93% of 400,000 active | Potency, µM, for the others: max response, negative = inhibition, hits mostly inhibitors | VDR-SRC2-3 peptide fluorescence polarization, 2 h | AID 504847; note: % is set by controls: 0 for no effect and ±100 for the full control effect
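Two reagent solutions held at 4 deg C in the dark were dispensed, compounds pinned at 23 nl, and the mixture incubated 2 h at room temperature. Read-out: fluorescence polarization of VDR–SRC2-3 peptide binding.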
L3MBTL1 block: inhibitors of human L3MBTL1; Potency, µM (top dose mostly 57.1 µM), for inactives: at the top dose activity, negative = inhibition, most hits filed as inhibitors; AID 485360; Q9Y468; AlphaScreen L3MBTL1–H3K9me1 peptide binding; 0.66% of 230,000 active; note: % is set by controls: 0 for no effect and ±100 for the full control effect; nearly all actives have a fitted effect of over 60% in size
Target sequence (Q9Y468 whole entry, looked up): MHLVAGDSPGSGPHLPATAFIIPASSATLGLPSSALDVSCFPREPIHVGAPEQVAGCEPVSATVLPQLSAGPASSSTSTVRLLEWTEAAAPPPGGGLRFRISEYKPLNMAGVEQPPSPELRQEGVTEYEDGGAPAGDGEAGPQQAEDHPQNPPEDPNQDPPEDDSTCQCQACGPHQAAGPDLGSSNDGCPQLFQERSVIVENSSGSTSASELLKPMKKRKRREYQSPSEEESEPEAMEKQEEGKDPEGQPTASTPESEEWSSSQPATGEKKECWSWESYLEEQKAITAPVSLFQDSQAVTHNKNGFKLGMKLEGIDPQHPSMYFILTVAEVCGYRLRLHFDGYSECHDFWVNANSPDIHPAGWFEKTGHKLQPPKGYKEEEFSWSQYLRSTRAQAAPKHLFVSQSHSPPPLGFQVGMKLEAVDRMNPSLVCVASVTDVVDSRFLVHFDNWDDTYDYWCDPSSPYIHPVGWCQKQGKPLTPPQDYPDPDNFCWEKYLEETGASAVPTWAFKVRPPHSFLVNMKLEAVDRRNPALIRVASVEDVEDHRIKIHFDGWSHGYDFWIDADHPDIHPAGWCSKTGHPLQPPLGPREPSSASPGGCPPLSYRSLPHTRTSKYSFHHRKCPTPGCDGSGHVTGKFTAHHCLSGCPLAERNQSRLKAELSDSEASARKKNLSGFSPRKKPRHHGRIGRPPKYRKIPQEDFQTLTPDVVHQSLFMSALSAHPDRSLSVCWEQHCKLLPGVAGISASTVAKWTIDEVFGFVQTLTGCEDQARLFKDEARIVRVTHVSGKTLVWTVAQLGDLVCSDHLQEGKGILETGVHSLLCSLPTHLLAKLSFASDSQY
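Read-out is AlphaScreen signal from streptavidin donor and nickel chelate acceptor beads (10 ug/mL final each) bridging L3MBTL1 (50 nM) and biotinylated K9-monomethylated H3(1-15) peptide (75 nM), after 30 min compound exposure at room temperature.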
PLK1 PBD inh: inhibitors of human PLK1 polo-box domain binding; P53350; Potency, µM, inactives show max response, negative = inhibition, usual class: inhibitors; AID 720504; 2.8% of 360,000 active; Plk1 PBD binding of FITC phosphopeptide, fluorescence polarization; note: series mostly up to about 57 µM; % is set by controls: 0 for no effect and ±100 for the full control effect; nearly all actives have a fitted effect of over 65% in size
BAZ2B inh: BAZ2B (human) inhibition; AlphaScreen BAZ2B-H3K14Ac peptide displacement; Potency, µM (doses to about 114 µM), for inactives: top-dose activity change, negative = inhibition, usual class: inhibitors; 4.4% of 360,000 active; Q9UIF8; AID 504333; note: % is set by controls: 0 for no effect and ±100 for the full control effect; nearly all actives have a fitted effect of over 60% in size
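Protein-peptide AlphaScreen: BAZ2B 50 nM, b-H3K14Ac 50 nM, 1x PBS pH 7.4 + 0.01% Tween-20. Preincubation 30 min RT; cpd 30 min RT (top 110 uM); beads 20 min RT, light-protected.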
JMJD2A Tudor inh: blocks the human JMJD2A Tudor domain | O75164 | AlphaScreen JMJD2A-Tudor / H3K4me3 peptide binding | Potency, µM (series often up to 114 µM), for the others: top-dose activity change, negative = inhibition, actives largely listed as inhibitors | 4.4% of 390,000 active; note: % is set by controls: 0 for no effect and ±100 for the full control effect; nearly all actives have a fitted effect of over 50% in size
Starred values were filed as active, the others as inactive; ? = inconclusive; · = no result given; [ ] = another dose, or the depositor's remark. Calls come from the whole dose curve; as a rule, active = well fitted curve in the direction sought with a large enough effect; inconclusive = small, poorly fitted or top-dose-only effect, or another doubt; inactive = no such curve, though single readings can be large; an effect the other way counts as inactive or inconclusive. Potency is the fitted concentration of half-maximal effect.

SMILES	HP1b binding inh	VDR inh	L3MBTL1 block	PLK1 PBD inh	BAZ2B inh	JMJD2A Tudor inh
CC1=C(C(=O)O)N2C(=O)[C@@H](NC(=O)[C@@H](N)c3ccccc3)[C@@H]2SC1	·	1%	·	·	·	·
CCOC(=O)C1CCCN(Cc2nc(N)nc(Nc3ccc(OC)cc3)n2)C1 (stereo not drawn)	-22%	-21%	·	27µM*	?	20µM*
Oc1c(N=NC(=S)Nc2ccccc2F)c2ccccc2n1Cc1cccc(Cl)c1	?	4%	·	-2%	11µM*	?
Cc1ccc(Cl)cc1NC(=O)Cn1ncc2c(C)n(Cc3ccccc3F)c(C)c2c1=O	15%	0%	·	·	?	-25%
O=c1[nH]cc(-c2ccccc2)c(=O)[nH]1	35%	-8%	2%	-1%	-6%	-4%
CCc1ccc(Cn2ncc3c(C(=O)O)cc(C)nc32)cc1	0%[57 µM]	-10%	·	27µM*	·	?
O=C1C(Cc2ccccc2)Nc2ncnc(N3CCc4ccccc4C3)c2N1Cc1ccccc1 (stereo not drawn)	25%	-17%	-3%	42µM*	·	?
COc1ccc(NC(=S)Nc2ccc(OC)cc2OC)c(OC)c1	-10%	-12%	-10%	27µM*	-13%	-6%
CCOc1cc(/C=C2/C(=N)N3C(=NC2=O)SN=C3S(C)(=O)=O)ccc1OC(=O)c1ccco1	5%	?	·	?	50µM*	?
Cc1ccc(S(=O)(=O)N2CCCOC2CNC(=O)C(=O)NCCCn2ccnc2)cc1 (stereo not drawn)	21%	-10%	-11%	-5%	50µM*	-23%
CCCNC(=O)c1cc2c(c(-c3cccc(-c4ccccc4F)c3)n1)[C@H](CCO)N(C(=O)CC1CC1)C2	·	·	·	-11%	·	·
COCCNc1ccc(-c2nc(-c3cccc(C)c3)no2)cc1[N+](=O)[O-]	8%	3%	·	·	-4%	-20%
CNc1nc(-c2ccccc2)c2sccc2n1	·	·	·	-2%	·	·
COc1cc(OC)nc(NC(=O)NS(=O)(=O)c2ccccc2Cl)n1	26%	1%	2%	5%	-2%	6%
Cc1cc2c(SCC(=O)NC3CCCC3)ncnc2s1	18%	-3%	·	-8%	-3%	-8%
CC1(C)CC(=O)C2=C(C1)NC(=S)C(C#N)C21CCCCC1 (stereo not drawn)	?	?	·	11µM*	?	7.9µM*
CCOc1ccc(CC(=O)NCCc2sc3nc(-c4ccc(F)cc4)nn3c2C)cc1	-4%	2%	·	·	-3%	-10%
Cc1cc(C)n(/N=C\c2c(O)ccc3ccccc23)c(=O)c1C(N)=O	19%	-19%	·	-14%	1%	89µM*
O=C(O)c1[nH]c2ccccc2c1C(c1cc(Br)ccc1O)c1c(C(=O)O)[nH]c2ccccc12	9%	?	-8%	17µM*	?	-32%
COc1cccc(CNC(=O)C2CCN(Cc3cc4ccccc4n3Cc3ccc(C)cc3)CC2)c1	38%	10%	·	·	-21%	-25%
Cc1ccc2occ(CC(=O)Nc3ccc(S(N)(=O)=O)cc3)c2c1	13%	2%	·	·	-11%	-28%
CCCC[C@H](NC(=O)[C@H](CC(C)C)NC(=O)[C@@H](Cc1c[nH]c2ccccc12)NC(=O)[C@H](Cc1ccccc1)NC(=O)[C@@H](Cc1c[nH]c2ccccc12)NC(=O)[C@H](CC(N)=O)NC(=O)[C@@H](Cc1c(Cl)cccc1Cl)NC(=O)[C@@H]1CCCN1C(=O)[C@H](Cc1ccccn1)NC(=O)[C@@H]1CCCN1C(=O)[C@H](N)CCCCNC(=O)c1cccnc1)C(N)=O	·	6%	·	·	·	·
Cc1ccc(NCC(O)C(O)C(O)CO)cc1C (stereo not drawn)	18%	13%	0%	-4%	-25%	-24%
COc1ccc(OCC(=O)Nc2c(C(=O)N3CCN(C)CC3)oc3ccccc23)cc1	8%	-30%	·	30µM*	-33%	?
O=C(O)c1ccc(S(=O)(=O)c2ccccc2C(=O)O)c([N+](=O)[O-])c1	68%	0%	·	-15%	-18%	-33%
SMILES	HP1b binding inh	VDR inh	L3MBTL1 block	PLK1 PBD inh	BAZ2B inh	JMJD2A Tudor inh
Cc1oc(-c2ccc(C(=O)NCCN(C)C)cc2)nc1CS(=O)(=O)c1ccccc1	19%	15%	·	·	-7%	-6%
CCCN(CCC)C(=O)c1cn(CC)c2ccc(S(=O)(=O)N3CCCCC3)cc2c1=O	17%	-2%	·	?	-13%	-14%
Cc1ccc(C(C[N+](=O)[O-])c2c(C)[nH]n(-c3ccccc3)c2=O)cc1 (stereo not drawn)	12%	45µM*	-22%	-28%	?	-24%
CCCN1CCN(CCCNC(=O)Cn2nc(C)n3c(cc4cc(F)ccc43)c2=O)CC1	-1%	-14%	·	30µM*	1%	-14%
COc1ccccc1C1CC(c2ccc(Cl)cc2)Nc2ncnn21 (stereo not drawn)	-7%	-20%	-9%	27µM*	-7%	2%[11.4 µM]
CCC1(c2ccc(Cl)cc2)NC(=O)N(CC(=O)NC2CCCC(C)C2C)C1=O (stereo not drawn)	61%	0%	-1%	5%	-2%	-8%
C/C(=N\NC(=O)c1cc(C(C)(C)C)[nH]n1)C12CC3CC(CC(C3)C1)C2	-18%	-29%	-13%	17µM*	-32%	?
O=C(Cn1c(-c2cccs2)cc2ccccc21)NCCCN1CCN(c2ccc(F)cc2)CC1	31%	8%	·	·	10%	?
CN(C)CCNc1cnn(-c2ccccc2)c(=O)c1Cl	34%	-3%	-15%	-1%	-2%	1%
Cc1c(C(=O)Nc2ccc(F)c(F)c2)oc2ccc(S(=O)(=O)N(C)C3CCCCC3)cc12	42%	9%	·	·	0%	-5%
O=[N+]([O-])c1ccccc1/C=C/C=N/N1CCCCC1	50µM*	-13%	·	-4%	20µM*	18µM*
COC(=O)N1CCc2c(sc(NC(=O)C3COc4ccccc4O3)c2C(N)=O)C1 (stereo not drawn)	?	89µM*	-6%	11µM*	6%	-27%
CC(C)(C)N/N=C/c1cc(Cl)cc([N+](=O)[O-])c1O	-33%	-18%	5%	?	?	?
O=C1c2ccccc2C(=O)N1OS(=O)(=O)c1ccccc1	·	·	3%	·	-11%	·
CC1(C)Cc2c(C#N)c(N)n(-c3ccccc3)c(=S)c2CO1	37%	27%	-1%	11µM*	-5%	4%
O=C(Nc1nc(-c2ccncc2)cs1)c1ccc(S(=O)(=O)N2CCOCC2)cc1	20%	3%	6%	-1%	10%	-27%
Cc1cc(C(=O)N/N=C/c2cc([N+](=O)[O-])ccc2O)c2ccccc2n1	25%	9%	18µM*	-9%	18µM*	25µM*
Cc1ccc(NC(=S)/C(C#N)=C2/Nc3ccccc3S2)cc1	·	·	·	27µM*	·	·
COC(=O)[C@@]1(C)[C@H]2C(=O)N(C)C(=O)[C@H]2[C@H]2CN=C(SCC(=O)c3ccccc3)N21	19%	32µM*	1%	24µM*	·	?
O=C(N/N=C/c1cc([N+](=O)[O-])ccc1O)c1cc(-c2ccccc2)nc2ccccc12	9%	-9%	?	-3%	32µM*	?
O=C(NCc1n[nH]c(=S)n1-c1cccc(Cl)c1)c1cccs1	?	-6%	-15%	?	-4%	20µM*
N#Cc1c(NC(=O)c2ccc([N+](=O)[O-])o2)sc2c1CCC2	?	-4%	·	-27%	40µM*	?
Cc1ccc(SC(c2ccc(C)cc2)C(Cn2cncn2)C(=O)c2ccccc2)cc1 (stereo not drawn)	13%	4%	·	-1%	2%	-4%
